Compound activity (PubChem BioAssay)
SMN2 splice up: qHTS Assay for Enhancers of SMN2 Splice Variant Expression; HEK293 SMN2-luciferase splicing reporter, luminescence, 30-36 h; Potency, µM (titrated, usually from 46.1 µM), hits mostly activators; 210,000 compounds, 2.8% hits; AID 1458, 2008; further: nearly all actives have a fitted effect of over 55% in size
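qHTS luciferase splicing reporter: luminescence rises when SMN2 exon 7 is included in transfected HEK293 cells. Compound exposure lasted 30-36 h at 37C, with 4.5 mM final sodium butyrate as control, followed by a ONE-Glo read.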
NPC1 prom act: qHTS Assay for NPC1 Promoter Activators; Huh7 NPC1 promoter luciferase reporter, 24 h; Potency, µM (highest dose often 9.22 µM), actives largely listed as activators; 320,000 compounds, 2.4% hits; AID 485313, 2010; further: nearly all actives have a fitted effect of over 60% in size
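Huh7 reporter cells (NPC1 promoter driving luciferase) are dosed with compound for 24 h at 37 °C, 5% CO2; luciferase detection reagent is then added and luminescence measured after 10 min at ambient temperature.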
FLuc modulator: qHTS profiling assay for firefly luciferase inhibitor/activator using purifed enzyme and Km concentrations of substrates (counterscreen for miR-21 project); purified FLuc, Km substrates, luminescence inhibition; Luciferin 4-monooxygenase (Photinus pyralis), P08659; Potency, µM (top dose mostly 57.5 µM), usual class: inhibitors; 360,000 compounds, 6.9% hits; further: nearly all actives have a fitted effect of over 55% in size
Target sequence (P08659 whole entry, looked up): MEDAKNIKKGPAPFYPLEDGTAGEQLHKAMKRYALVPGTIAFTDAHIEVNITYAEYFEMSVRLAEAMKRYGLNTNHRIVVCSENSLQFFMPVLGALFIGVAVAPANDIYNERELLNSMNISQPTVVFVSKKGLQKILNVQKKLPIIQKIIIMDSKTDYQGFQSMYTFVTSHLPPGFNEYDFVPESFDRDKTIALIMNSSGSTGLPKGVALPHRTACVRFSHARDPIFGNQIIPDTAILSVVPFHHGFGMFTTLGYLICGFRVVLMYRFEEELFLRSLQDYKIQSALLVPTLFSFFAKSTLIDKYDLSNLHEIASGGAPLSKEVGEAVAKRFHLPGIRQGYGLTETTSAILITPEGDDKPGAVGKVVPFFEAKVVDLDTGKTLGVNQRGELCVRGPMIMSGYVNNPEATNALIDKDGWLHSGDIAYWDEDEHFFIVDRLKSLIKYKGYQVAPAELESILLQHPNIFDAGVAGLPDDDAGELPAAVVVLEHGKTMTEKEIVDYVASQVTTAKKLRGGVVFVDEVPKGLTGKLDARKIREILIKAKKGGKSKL
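Purified P. pyralis luciferase (10nM final) with 10uM D-luciferin and 10uM ATP (Km levels) in 50mM Tris acetate pH 7.5, 10mM Mg acetate, 0.01% Tween-20, 0.05% BSA; qHTS 6-point titration, ~60 µM downward; luminescence read.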
Rab9 promoter act: qHTS Assay for Rab9 Promoter Activators; 320,000 compounds, 2.8% hits; AID 485297, 2010; Potency, µM (titrated, usually from 9.22 µM), actives largely listed as activators; Huh7 Rab9 promoter-luciferase reporter, luminescence, 24 h; further: nearly all actives have a fitted effect of over 60% in size
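Huh7 cells stably carrying a Rab9 promoter-luciferase reporter, 1500 cells per well in OP-MEM I with 10% FBS, treated with compound 24 hours at 37C. Luciferase activity read by luminescence after 10 minutes with Amplite reagent.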
ELG1 genotoxic: qHTS screen for small molecules that induce genotoxicity in human embryonic kidney (HEK293T) cells expressing luciferase-tagged ELG1; HEK293T ELG1-luciferase reporter, luminescence, 16 h; AID 504466, 2011; 330,000 compounds, 1.3% hits; Potency, µM (highest dose often 46 µM), hits mostly activators; further: nearly all actives have a fitted effect of over 60% in size
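After overnight (16 hr) compound treatment at 37 °C, ELG1-luciferase HEK293T cells were lysed with ONE-Glo; luminescence quantified 30 min later at room temperature.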
Each line names hits and unclear results; the compound was inactive in the other large screens; ! = not active in a repeat. The list is not random: actives were taken first. Their share in the collection is about 7.5%. The call rests on the fitted dose curve; in most records, active means well fitted curve in the direction sought with a large enough effect; inconclusive means small, poorly fitted or top-dose-only effect, or another doubt; inactive means no such curve, though single readings can be large; an effect the other way counts as inactive or inconclusive.

O=C(N/N=C/c1cccc([N+](=O)[O-])c1)c1c[nH]c2ccccc12	NPC1 prom act 2.24µM, FLuc modulator 16.9µM, Rab9 promoter act inconclusive (no result: SMN2 splice up)
COc1cccc(-c2nnc3n(Cc4ccccc4Cl)c(=O)c4ccccc4n23)c1O	none (no result: SMN2 splice up, NPC1 prom act, Rab9 promoter act, ELG1 genotoxic)
CN(CCCNC(=O)c1cccc(N2CCCC2=O)c1)c1ccccc1	SMN2 splice up 3.16µM
CC(C)C(=O)Nc1cc2c3c(c1)CCN3C(=O)CC2	none (no result: SMN2 splice up)
COc1ccc(-n2nnnc2SCC(=O)NC(=O)Nc2ccc3c(c2)OCCO3)cc1	FLuc modulator 19µM, ELG1 genotoxic inconclusive
CCOC(=O)c1cc(C(=O)NCc2ccc(Cl)cc2Cl)nn1C	none
COCCn1c(C)cc(C(=O)CSc2ncn[nH]2)c1C	SMN2 splice up 5.6µM, FLuc modulator inconclusive
CC(=O)Nc1cccc(N=NN2CCCCC2)c1	FLuc modulator 17µM
O=C(N/N=C/c1cc([N+](=O)[O-])ccc1O)c1c[nH]c2ccccc12	none (no result: SMN2 splice up)
COCCN(C(=O)COC(=O)/C=C/c1ccc2ccccc2n1)c1c(N)n(Cc2ccccc2)c(=O)[nH]c1=O	FLuc modulator inconclusive (no result: SMN2 splice up)
COc1c(/C=N/NC(=O)c2ccccc2O)c(CCN(C)C(C)=O)cc2c1OCO2	FLuc modulator 19µM
O=C(N/N=C/c1ccc(OC(F)F)cc1OC(F)F)c1ccc(Br)cc1	none
CCOc1ccc(/C=N/NC(=O)c2csc(C)c2C)c(OCC)c1	none
Cc1ccc(OCC(=O)NCC2(N3CCOCC3)CCCCC2)cc1C	none (no result: SMN2 splice up, NPC1 prom act, Rab9 promoter act, ELG1 genotoxic)
Cc1ccc(Nc2ccc(S(=O)(=O)N3CCOCC3)cc2[N+](=O)[O-])cc1C	none
CCCCOc1ccc(-c2ncc(Cl)cn2)cc1	SMN2 splice up 12.6µM, NPC1 prom act 2.51µM, FLuc modulator 2.69µM, Rab9 promoter act 1.78µM, ELG1 genotoxic 12.6µM
O=C(Nc1c(C(=O)N2CCN(c3ccccn3)CC2)oc2ccccc12)c1ccc([N+](=O)[O-])cc1	FLuc modulator 6.7µM (no result: SMN2 splice up)
Cc1cc(N/N=C/c2ccc(Cl)cc2)nc(NCc2ccccc2)n1	FLuc modulator 15µM
CCCC(=O)Nc1ccc(C#Cc2ccccc2)cc1	SMN2 splice up inconclusive, NPC1 prom act 1.6µM, FLuc modulator 4.8µM, Rab9 promoter act 2.8µM, ELG1 genotoxic inconclusive
CCOc1ccc2ccccc2c1/C=N/NC(=O)c1ccncc1	FLuc modulator 13µM (no result: SMN2 splice up)
COC(=O)c1ccc(OC)c(CN2C(=O)N(c3ccc(C(C)=O)cc3)S(=O)(=O)c3ccccc32)c1	none (no result: SMN2 splice up, NPC1 prom act, Rab9 promoter act, ELG1 genotoxic)
Cc1ccc(NC(=O)O/N=C/c2ccc(F)cc2)cc1	NPC1 prom act inconclusive, FLuc modulator 15µM, Rab9 promoter act inconclusive, ELG1 genotoxic inconclusive (no result: SMN2 splice up)
O=C(CSc1ccc([N+](=O)[O-])cc1)NNC(=O)c1ccccc1F	none (no result: SMN2 splice up)
O=C(Cc1cccs1)NC1C(=O)N2C(C(=O)[O-])=C(C[n+]3ccccc3)CSC12 (configuration not stated)	none (no result: NPC1 prom act, FLuc modulator, Rab9 promoter act, ELG1 genotoxic)
O=C(Nc1ccc2c(c1)CCC2)c1ccc(Cl)nc1	SMN2 splice up inconclusive, FLuc modulator 12µM, Rab9 promoter act inconclusive, ELG1 genotoxic inconclusive
O=C(Nc1ccc2c(c1)CCC2)c1cnc(Cl)c(Cl)c1	SMN2 splice up inconclusive, FLuc modulator 3.01µM, ELG1 genotoxic inconclusive
O=C1C2C3C=CC(CC3)C2C(=O)N1/N=C/c1c[nH]c2ccccc12 (configuration not stated)	NPC1 prom act inconclusive, FLuc modulator 9.5µM, Rab9 promoter act inconclusive
CNC(C)C#Cc1ccc2sc3cccc(OC)c3c(=O)c2c1 (configuration not stated)	FLuc modulator inconclusive (no result: SMN2 splice up)
COCCNC(=O)c1ccc(N2CC3CC(C2)c2cccc(=O)n2C3)c(NC(=O)c2ccc(Br)o2)c1 (configuration not stated)	none (no result: SMN2 splice up)
CCCCc1ccc(C(=O)N/C(=C\c2ccc(C)cc2)C(=O)NC2CCCCC2)cc1	none (no result: NPC1 prom act, Rab9 promoter act, ELG1 genotoxic)
COc1ccccc1NC(=O)c1ccccc1NC(=O)c1ccccc1	FLuc modulator 15.1µM (no result: NPC1 prom act, Rab9 promoter act, ELG1 genotoxic)
C=CCn1cccc(C(=O)Nc2cc(OC)ccc2OC)c1=O	none
